# According to PubChem BioAssay (NCI):
# This is part of a sample that, as a whole, favours compounds with a hit. Of some 83,000 tested, about 20% had one in any assay.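 How to read the values: 0–100, growth inhibition (40 = 60% inhibited); 0, no net growth; -100 to 0, cell death (-40 = 40% of starting cells died; -100 = all dead).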 A number with no mark means an inactive call. Calls of active or inactive are those of the source. The calls were made as follows: active = growth percent below 10; inactive = the rest.
# Columns and labels:
# Experiment in all cases: NCI-60 one-dose screen, 48 h (100 = growth as untreated, 0 = no growth, -100 = all killed)
# Conditions in all cases: 10 µM unless noted
# SR leukemia = system: SR leukemia
# RPMI-8226 leukemia = system: RPMI-8226 leukemia
# OVCAR-8 ovarian = system: OVCAR-8 ovarian
# OVCAR-5 ovarian = system: OVCAR-5 ovarian
# OVCAR-4 ovarian = system: OVCAR-4 ovarian
# SK-OV-3 ovarian = system: SK-OV-3 ovarian
# IGROV1 ovarian = system: IGROV1 ovarian
# OVCAR-3 ovarian = system: OVCAR-3 ovarian
# HS 578T breast = system: HS 578T breast
# NCI/ADR-RES ovarian = system: NCI/ADR-RES ovarian
# BT-549 breast = system: BT-549 breast
# MDA-MB-435 melanoma = system: MDA-MB-435 melanoma
# SW-620 colon = system: SW-620 colon
# MCF7 breast = system: MCF7 breast
# HCT-116 colon = system: HCT-116 colon
# HCC-2998 colon = system: HCC-2998 colon
# KM12 colon = system: KM12 colon
# T-47D breast = system: T-47D breast
SMILES,growth (SR leukemia),growth (RPMI-8226 leukemia),growth (OVCAR-8 ovarian),growth (OVCAR-5 ovarian),growth (OVCAR-4 ovarian),growth (SK-OV-3 ovarian),growth (IGROV1 ovarian),growth (OVCAR-3 ovarian),growth (HS 578T breast),growth (NCI/ADR-RES ovarian),growth (BT-549 breast),growth (MDA-MB-435 melanoma),growth (SW-620 colon),growth (MCF7 breast),growth (HCT-116 colon),growth (HCC-2998 colon),growth (KM12 colon),growth (T-47D breast)
CCN1C(=O)N(CC)C2C1NN=c1s/c(=C\c3cccc(F)c3)c(=O)n12 (stereo not given),4.36% (active),-0.526% (active),21.2%,55.6%,44.1%,72.3%,29.9%,-2.21% (active),17.9%,5.73% (active),17.1%,-34.1% (active),28.5%,20%,6.81% (active),19.5%,11.2%,
Cc1ccc(S(=O)(=O)NCCCNc2nccc(-c3c(-c4ccccc4)nc4sccn34)n2)cc1,33.9%,25.6%,37.9%,117%,48.4%,57.9%,35.7%,38%,74.9%,49%,38.9%,34%,58.1%,42.8%,15.2%,,18.6%,39.9%
CCOC(=O)c1ccccc1NC(c1ccccc1)c1ccc2cccnc2c1O (stereo not given),17.7%,17.5%,17%,53.7%,21.5%,14.1%,41.8%,32.6%,71.6%,11.9%,17.9%,39.4%,37.5%,16.1%,27.3%,51.8%,29.8%,
COc1cccc(-n2cc(-c3nc(Cl)c4ccccc4n3)nn2)c1,97.9%,97.7%,109%,109%,98.7%,117%,96.5%,105%,110%,97.4%,96.1%,97.3%,110%,92.6%,89.5%,105%,106%,
CCCC1OC(c2ccc(C(C)C)cc2)OCC1CC (stereo not given),91.7%,104%,96.7%,101%,112%,85.5%,112%,107%,99.6%,105%,102%,105%,112%,94.7%,93.9%,103%,107%,
Cc1cc(Nc2nc(-c3ccncc3)nc3ccccc23)n[nH]1,18.3%,91.6%,101%,87.1%,52.4%,22.8%,16.3%,67.2%,22.6%,86.4%,82.7%,40.3%,78.3%,40.2%,39.3%,72%,18.8%,
CCCCCCCCCN1C(=O)/C(=c2\sc3n(c2=O)C2C(NN=3)N(CC)C(=O)N2CC)c2ccccc21 (stereo not given),5.57% (active),80.4%,36.7%,80.8%,13.2%,93.7%,54.1%,21.1%,26.7%,46.9%,82.2%,-9.54% (active),30.5%,27.9%,5.86% (active),102%,9.43% (active),
CCOC(=O)CC/C(C)=N\Nc1ccc([N+](=O)[O-])cc1,39%,59.8%,56.9%,84.3%,77.2%,57.8%,71%,86.1%,88.6%,80.3%,82.4%,28.4%,,79.9%,48.7%,60.4%,22.2%,41.8%
O=C1c2ccccc2C(=O)c2c1oc1oc3c(c(=O)c21)c(=O)n(-c1ccccc1)c1ccccc31,11.4%,19.6%,48.2%,88.7%,18.8%,67.3%,71.8%,2.15% (active),90.5%,90.3%,12.3%,87.8%,18.6%,51.6%,41.7%,,18.9%,
O=C(Nc1ccccc1)OCC1OCOC(COC(=O)Nc2ccccc2)C1OC(=O)Nc1ccccc1 (stereo not given),18.1%,40.1%,32%,52.5%,-44.6% (active),91.5%,70.8%,28.8%,67.7%,69.8%,93.5%,11.2%,8.17% (active),16.5%,-51.6% (active),36.9%,51.2%,
COc1ccc(/C=C/C(=O)c2cccc(B(O)O)c2)cc1O,6.45% (active),5.96% (active),60.1%,88.4%,73.9%,58.1%,18.2%,-6.95% (active),32.9%,48.9%,13.9%,,9.61% (active),24.3%,3.16% (active),54.3%,3.44% (active),32.4%
O=C(CNC(=O)c1cccc2ccccc12)Nc1ccccc1Oc1ccccc1,13.1%,19.8%,13.4%,52.4%,36%,23.3%,32.1%,-30.5% (active),29.9%,10.3%,-0.557% (active),-5.12% (active),,11.3%,-2.26% (active),21%,9.93% (active),12.1%
CC(=O)Nc1ccc(S(=O)(=O)N2C(=O)CCC2C(=O)Nc2ccccc2)cc1 (stereo not given),28%,26.7%,40.4%,58.4%,39.9%,57.5%,28.9%,28.1%,63.1%,41.5%,,27.7%,30.2%,19.2%,26.5%,30.5%,12.4%,17.6%
COc1cccc(-c2nc3sccn3c2-c2ccnc(NCCCNS(=O)(=O)c3ccccc3)n2)c1,50.7%,28%,29.6%,128%,55.7%,73%,55.3%,48.2%,103%,23.1%,47.2%,40.9%,,52%,38.6%,93.8%,43.5%,0.88% (active)
O=C(CNc1c(Cl)cccc1Cl)Nc1ccc(-c2nc3ccccc3s2)cc1,10.7%,59.8%,66.7%,110%,17.5%,97.8%,49.3%,54.4%,87.2%,64%,22%,67.9%,35.3%,14.6%,29.9%,,91.3%,-19% (active)
CC(=O)Nc1ccc(S(=O)(=O)NC(CCC(=O)Nc2ccc(Cl)cc2)C(=O)O)cc1 (stereo not given),77.9%,99.1%,97.4%,77.7%,94%,93.7%,112%,107%,98.4%,100%,,85.2%,99.6%,84.8%,102%,103%,94.5%,80.4%
COc1cc(-n2nc(C(=O)Nc3ccc(C(=O)O)cc3)nc2-c2ccccc2)cc(OC)c1OC,118%,108%,86.3%,86.3%,110%,64.3%,51%,94.4%,97.5%,89.1%,105%,113%,101%,93.5%,91.7%,,105%,79%
CC(=O)Nc1ccc(S(=O)(=O)N2C(=O)CCC2C(=O)Nc2ccc(Br)cc2)cc1 (stereo not given),16.9%,10.1%,47.5%,77.5%,25.5%,69.2%,37.4%,24.4%,56.6%,41.8%,,27.6%,38.2%,9.58% (active),19.5%,49.4%,23.1%,1.46% (active)
